HTR5A inv ctr – HTR5A inverse agonism, opioid heterodimer counter-screen; P47898; HTR5A cell line, luminescence; inhibition, % at 9.3 µM; hit rate 0.083% among 340,000; AID 504634; in the data active = inhibition mostly above about 23%, no sharp cut-off; inactive = mostly below about 18%
Target sequence (P47898 whole entry, looked up): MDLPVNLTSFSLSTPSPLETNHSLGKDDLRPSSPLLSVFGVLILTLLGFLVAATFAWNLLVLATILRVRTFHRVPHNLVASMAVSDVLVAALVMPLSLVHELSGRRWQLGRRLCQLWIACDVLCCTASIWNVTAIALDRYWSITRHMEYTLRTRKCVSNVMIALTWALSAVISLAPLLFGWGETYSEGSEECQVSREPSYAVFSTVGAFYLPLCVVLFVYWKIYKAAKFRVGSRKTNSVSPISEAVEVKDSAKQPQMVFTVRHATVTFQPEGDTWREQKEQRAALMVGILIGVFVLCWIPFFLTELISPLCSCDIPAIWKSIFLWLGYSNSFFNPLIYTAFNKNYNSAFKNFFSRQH
OPRM1-OPRD1 ag – OPRM1-OPRD1 heterodimerization agonism; P35372+P41143; cells, luminescence; activation, % at 9.3 µM; hit rate 0.3% among 340,000; AID 504326; in the data active = activation above about 18%
HTR5A ag ctr – counter-screen for OPRM1-OPRD1 agonists: human HTR5A agonism; HTR5A agonist assay, luminescence, cell-based; activation, % at 9.3 µM; AID 504692; hit rate 0.61% among 340,000; in the data active = activation mostly above about 9.5%, no sharp cut-off; inactive = mostly below about 7.6%
HTR2A ag – activates the mouse 5-HT2A serotonin receptor. P35363. CHO-K1 mHTR2A beta-arrestin complementation, luminescence; percent of 30 µM serotonin response. activation, % at 7.6 µM. hit rate 0.66% among 360,000. AID 624169;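 active = activation above a run cutoff, the mean activation of all tested compounds plus 3 SD, cut at about 14% in these data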
OPRM1-OPRD1 inv – inverse agonist of human OPRM1-OPRD1 heterodimerization. inhibition, % at 9.3 µM. cell-based MOR-DOR heterodimer luminescence, inverse agonism. AID 504357. hit rate 0.21% among 340,000. P35372+P41143; in the data active = inhibition above about 22%, passing the limit was not always enough
sPLA2-III inh – Blocks human group III sPLA2 activity. Q9NZ20. QFRET BODIPY PC-A2 liposome hydrolysis, fluorescence. inhibition, % at 12.2 µM. hit rate 0.56% among 370,000. AID 743126;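 active = inhibition above mean plus 3 SD of compounds lying within the high and low control bounds, cut at about 19% in these data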
hGIII sPLA2 conf – human GIII-sPLA2 inhibition, confirmation; shares compounds with sPLA2-III inh; recombinant hGIII-sPLA2, BODIPY PC-A2 QFRET fluorescence; inhibition, % at 12.2 µM; hit rate 34% among 2,000; AID 743280;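 active = mean inhibition across triplicates above the hit cutoff set in the earlier primary screen, cut at about 19% in these data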
535nm interf – counter-screen for HGIII-sPLA2 inhibitors: 535nm fluorescence interference; shares compounds with sPLA2-III inh; BODIPY FL product fluorescence interference, QFRET; inhibition, % at 12.2 µM; hit rate 8.5% among 2,000; AID 743282;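 active = average inhibition above the solvent-only control mean plus 3 SD, cut at about 6% in these data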
Hits are given with their value. Most compounds without a hit are left out; they make up all but 2.2% or so of the library.

`CC(C)CN1C(Nc2ccccc2)=NC[C@@H]1C` gave HTR5A inv ctr inactive, OPRM1-OPRD1 ag inactive, HTR5A ag ctr inactive, HTR2A ag inactive, OPRM1-OPRD1 inv inactive and sPLA2-III inh inactive.
Screening CN1CCCCC(NC(=O)c2ccc(F)c(F)c2)C1=O (stereo not given) returned sPLA2-III inh inactive.
For CC(=O)CC[C@H]1CC[C@]2(CCCN(C(=O)C3CCCCC3)C2)O1 the results were sPLA2-III inh inactive.
CCOc1ccc(NC(=S)c2ccncc2)cc1 was read as HTR5A inv ctr inactive, OPRM1-OPRD1 ag inactive, HTR5A ag ctr inactive, HTR2A ag inactive, OPRM1-OPRD1 inv inactive, sPLA2-III inh 21.7, hGIII sPLA2 conf inactive and 535nm interf inactive.
CCCCCCCCNC(=S)NCCN1CCCCC1 was read as HTR5A inv ctr inactive, OPRM1-OPRD1 ag inactive, HTR5A ag ctr inactive, HTR2A ag inactive, OPRM1-OPRD1 inv inactive, sPLA2-III inh 23, hGIII sPLA2 conf 21 and 535nm interf inactive.
COC(=O)C1CN(Cc2cn(Cc3ccc(C)cc3)nn2)CCS(=O)(=O)N1Cc1ccc(C)cc1 (stereo not given) was read as sPLA2-III inh inactive.
For Cc1ccc2c(c1)c(C)c(C)n2CC(O)CN1CCCCC1C (stereo not given) the results were HTR5A inv ctr inactive, OPRM1-OPRD1 ag inactive, HTR5A ag ctr inactive, HTR2A ag inactive, OPRM1-OPRD1 inv inactive, sPLA2-III inh 22, hGIII sPLA2 conf 20 and 535nm interf inactive.
For Cc1nc2ccccc2n1CSc1ccccc1 the results were HTR5A inv ctr inactive, OPRM1-OPRD1 ag inactive, HTR5A ag ctr inactive, HTR2A ag inactive, OPRM1-OPRD1 inv inactive, sPLA2-III inh 21, hGIII sPLA2 conf inactive and 535nm interf inactive.
`CCOC(=O)c1c(C)[nH]c(C(=O)COC(=O)COc2ccccc2C=O)c1C` gave HTR5A inv ctr inactive, OPRM1-OPRD1 ag inactive, HTR5A ag ctr inactive, HTR2A ag inactive, OPRM1-OPRD1 inv inactive, sPLA2-III inh 20, hGIII sPLA2 conf inactive and 535nm interf inactive.
Cc1ccc(-c2cc(C(=O)N=Nc3c(O)[nH]c4ccccc34)[nH]n2)cc1C was read as sPLA2-III inh inactive.
Screening N#Cc1c(Cl)nsc1NN returned HTR5A inv ctr inactive, OPRM1-OPRD1 ag inactive, HTR5A ag ctr inactive, HTR2A ag inactive, OPRM1-OPRD1 inv inactive, sPLA2-III inh 20, hGIII sPLA2 conf inactive and 535nm interf 14.
`Cn1c(=O)c2[nH]c(=S)n(Cc3ccccc3)c2n(C)c1=O` gave HTR5A inv ctr inactive, OPRM1-OPRD1 ag inactive, HTR5A ag ctr inactive, HTR2A ag inactive, OPRM1-OPRD1 inv inactive, sPLA2-III inh 23, hGIII sPLA2 conf inactive and 535nm interf inactive.
For O=C(Nc1cccc(C(=O)O)c1)/C(=C\c1ccc2c(c1)OCO2)NC(=O)c1ccc(Br)cc1 the results were HTR5A inv ctr inactive, OPRM1-OPRD1 ag inactive, HTR5A ag ctr inactive, HTR2A ag inactive, OPRM1-OPRD1 inv inactive and sPLA2-III inh inactive.
`O=C(CCNC(=O)c1ccccc1Cl)Nc1cc(C(F)(F)F)ccc1Cl` gave HTR5A inv ctr inactive, OPRM1-OPRD1 ag inactive, HTR5A ag ctr inactive, HTR2A ag inactive, OPRM1-OPRD1 inv inactive, sPLA2-III inh 21, hGIII sPLA2 conf inactive and 535nm interf inactive.
COc1ccc(-n2cnc3ccccc32)cc1 was read as HTR5A inv ctr inactive, OPRM1-OPRD1 ag inactive, HTR5A ag ctr inactive, HTR2A ag inactive, OPRM1-OPRD1 inv inactive and sPLA2-III inh inactive.
`O=C1Nc2ccccc2C1(O)c1ccccc1` (stereo not given) gave HTR5A inv ctr inactive, OPRM1-OPRD1 ag inactive, HTR5A ag ctr inactive, HTR2A ag inactive, OPRM1-OPRD1 inv inactive and sPLA2-III inh inactive.
`CCN(CC)C(=O)CC[C@H]1CC[C@]2(CCCN(C(=O)c3ccc4ccccc4n3)C2)O1` gave sPLA2-III inh inactive.
Screening CC(C)Nc1nc(NC(N)=S)nc(NC(C)C)n1 returned HTR5A inv ctr inactive, OPRM1-OPRD1 ag inactive, HTR5A ag ctr inactive, HTR2A ag inactive, OPRM1-OPRD1 inv inactive, sPLA2-III inh 22, hGIII sPLA2 conf 20 and 535nm interf inactive.
Screening COc1ccc(CN2CCN(C(=O)c3cccc4ccccc34)CC2)cc1Br returned HTR5A inv ctr inactive, OPRM1-OPRD1 ag inactive, HTR5A ag ctr inactive, HTR2A ag inactive, OPRM1-OPRD1 inv inactive and sPLA2-III inh inactive.
`O=C(NC1CC1c1ccccc1)N1CCC(c2nc3ccc(Cl)cc3[nH]2)CC1` (stereo not given) gave sPLA2-III inh inactive.
`c1ccc(-c2cccc(CNc3nc(-c4ccccn4)nnc3-c3ccccc3)c2)cc1` gave sPLA2-III inh 25, hGIII sPLA2 conf inactive and 535nm interf inactive.
Screening CCC[C@H](/C=C/C(=O)OC(C)(C)C)Sc1ccc(N)cc1 returned sPLA2-III inh inactive.
Screening CCn1c(CSCc2ccc(Cl)cc2)n[nH]c1=S returned HTR5A inv ctr inactive, OPRM1-OPRD1 ag inactive, HTR5A ag ctr inactive, HTR2A ag inactive, OPRM1-OPRD1 inv inactive, sPLA2-III inh 19, hGIII sPLA2 conf 26 and 535nm interf inactive.
`C[C@@H]1CN([C@H](C)CO)C(=O)CCCn2nncc2CO[C@H]1CN(C)C(=O)c1ccc(N2CCN(C)CC2)cc1` gave HTR2A ag inactive, sPLA2-III inh 19, hGIII sPLA2 conf inactive and 535nm interf inactive.
Screening O=C(Nc1ccccc1N1CCCCC1)c1ccc(-c2cccc(Cl)c2)o1 returned HTR5A inv ctr inactive, OPRM1-OPRD1 ag inactive, HTR5A ag ctr inactive, HTR2A ag inactive, OPRM1-OPRD1 inv inactive and sPLA2-III inh inactive.
For CCN(C(=O)CSc1nc(-c2cccs2)nc2ccccc12)C1CCS(=O)(=O)C1 (stereo not given) the results were HTR5A inv ctr inactive, OPRM1-OPRD1 ag inactive, HTR5A ag ctr inactive, HTR2A ag inactive, OPRM1-OPRD1 inv inactive and sPLA2-III inh inactive.
For CC(C)(C)c1cc(CCC(=O)N2CCC2)cc(C(C)(C)C)c1O the results were HTR5A inv ctr inactive, OPRM1-OPRD1 ag inactive, HTR5A ag ctr inactive, HTR2A ag inactive, OPRM1-OPRD1 inv inactive and sPLA2-III inh inactive.
Screening Cc1ccc2nc(-c3ccccn3)c(Nc3ccccc3C)n2c1 returned HTR5A inv ctr inactive, OPRM1-OPRD1 ag inactive, HTR5A ag ctr inactive, HTR2A ag inactive, OPRM1-OPRD1 inv inactive, sPLA2-III inh 27, hGIII sPLA2 conf 24 and 535nm interf inactive.
`Cc1ccc(NC(=S)NC2CCCC2)c(C)c1` gave HTR5A inv ctr inactive, OPRM1-OPRD1 ag inactive, HTR5A ag ctr inactive, HTR2A ag inactive, OPRM1-OPRD1 inv inactive, sPLA2-III inh 19, hGIII sPLA2 conf inactive and 535nm interf inactive.
